Data reported in PubChem BioAssay (NCATS).
Results filed as inconclusive are left out. Activity calls are given as the source filed them. Unless noted, the call rests on the fitted dose curve; in most records, active means well fitted curve in either direction with a large enough effect (not every such curve was filed as active); inconclusive means small, poorly fitted or top-dose-only effect, or another doubt; inactive means flat fitted curve, though single readings scatter.

What was measured:
[1] = target: Lysosomal acid glucosylceramidase (Homo sapiens) (UniProt P04062); assay: Glucocerebrosidase-p2 (AID 348; in the data active means potency below about 10 µM; further: potency means the concentration at half of the fitted maximal effect); conditions: purified GBA, blue fluorogenic substrate, 40 min
Sequence of Lysosomal acid glucosylceramidase (Homo sapiens) (P04062 whole entry, looked up): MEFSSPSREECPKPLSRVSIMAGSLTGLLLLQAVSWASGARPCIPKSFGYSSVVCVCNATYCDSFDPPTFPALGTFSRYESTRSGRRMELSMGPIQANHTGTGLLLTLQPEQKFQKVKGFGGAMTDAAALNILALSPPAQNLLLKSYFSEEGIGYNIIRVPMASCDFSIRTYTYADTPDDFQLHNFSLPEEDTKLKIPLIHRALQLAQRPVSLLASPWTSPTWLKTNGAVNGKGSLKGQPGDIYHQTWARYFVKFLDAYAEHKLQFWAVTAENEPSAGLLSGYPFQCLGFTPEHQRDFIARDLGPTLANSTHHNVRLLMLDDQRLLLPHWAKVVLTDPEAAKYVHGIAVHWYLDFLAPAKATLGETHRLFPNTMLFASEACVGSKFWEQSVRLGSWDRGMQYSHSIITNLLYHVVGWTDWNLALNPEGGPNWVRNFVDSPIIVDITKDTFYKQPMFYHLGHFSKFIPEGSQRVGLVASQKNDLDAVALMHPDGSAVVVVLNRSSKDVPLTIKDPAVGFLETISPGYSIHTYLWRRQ
Outline: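 Compounds titrated from 0.6 nM upwards against 0.2 nM enzyme in pH 5.9 citric acid/KH2PO4, taurocholate, tween-20; blue fluorogenic substrate 80 uM, 40 min room temperature, stopped and read Ex 365/Em 440 for AC50.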

[2] = AP1 Signaling Pathway (AID 357); conditions: ME-180 AP-1-bla reporter, EGF-induced, beta-lactamase ratio, 5 h; at 7.69 µM (top of the series) unless noted;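 further: ME-180 reporter cells stimulated with EGF at its EC50 level; on the % scale 0 is the no-effect control and ±100 the full control effect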
Outline: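 Beta-lactamase reporter under AP-1 response element, ME-180 background. Stimulus: EC50 EGF. Compound exposure 5 h, 37 °C. Detection: CCF4, 2.5 h RT, 460/530 nm. Values: AC50 from titration.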

[3] = target: Cytochrome P450 1A2 (Homo sapiens) (UniProt P05177); assay: p450-cyp1a2 (AID 410; calls by dose curve; further: potency means the concentration at half of the fitted maximal effect;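 on activity change, negative = inhibition: -100% = full effect of reference inhibitor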); conditions: recombinant CYP1A2, luciferin-ME demethylation, luminescence; series mostly up to 11.4 µM
Sequence of Cytochrome P450 1A2 (Homo sapiens) (P05177 whole entry, looked up): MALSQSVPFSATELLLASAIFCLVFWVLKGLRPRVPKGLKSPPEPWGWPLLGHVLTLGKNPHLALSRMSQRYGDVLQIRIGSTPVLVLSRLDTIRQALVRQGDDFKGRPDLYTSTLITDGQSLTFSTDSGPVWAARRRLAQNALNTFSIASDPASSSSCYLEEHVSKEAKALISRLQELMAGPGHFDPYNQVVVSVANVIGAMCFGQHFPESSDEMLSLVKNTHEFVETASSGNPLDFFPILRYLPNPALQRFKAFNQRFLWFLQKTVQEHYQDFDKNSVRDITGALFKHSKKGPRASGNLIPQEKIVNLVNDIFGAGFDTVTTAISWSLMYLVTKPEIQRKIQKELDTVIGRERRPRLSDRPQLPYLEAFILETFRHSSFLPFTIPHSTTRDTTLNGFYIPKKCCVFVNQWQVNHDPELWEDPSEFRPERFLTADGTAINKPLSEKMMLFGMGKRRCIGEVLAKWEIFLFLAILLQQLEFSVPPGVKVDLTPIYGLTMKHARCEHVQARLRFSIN
Outline: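 20nM CYP1A2 with 100uM Luciferin-ME (at Km) in 100mM KPO4; compound preincubated 10 min, NADPH regeneration added, 60 min at room temperature. Luciferin quantified by luminescence after detection reagent; normalized to 57 uM furafylline.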

[4] = NFAT Signaling Pathway (AID 444); conditions: Jurkat NFAT-bla M1, carbachol, beta-lactamase ratio, 5 h; at 7.69 µM (top of the series) unless noted;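 further: carbachol stimulus at about its EC50 of 1 µM final; on the % scale 0 is the no-effect control and ±100 the full control effect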
Outline: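 Read-out: CCF4 FRET ratio (460 nm/530 nm) after 1 h RT dye loading, used for %activity and AC50 from titration series. Cells: Jurkat NFAT-β-lactamase/M1 line, treated with compound plus 1 uM carbachol for 5 h, 37 °C.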

[5] = Stat Signaling Pathway (AID 446); conditions: ME-180 SIE beta-lactamase reporter, IL-6 stimulated, 5 h; at 7.69 µM (top of the series) unless noted;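 further: ME-180 cervical cancer cells given 40 pM IL-6 alongside compound; SIE-controlled beta-lactamase reporter measured as 460/530 nm FRET emission ratio; on the % scale 0 is the no-effect control and ±100 the full control effect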
Outline: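 ME-180 SIE-bla cells; overnight plating; cpd + IL-6 40 pM, 5 h, 37 C; LiveBLAzer 2.5 h RT; 460/530 nm emission ratio. Normalized to 300 pM IL-6 and 125 nM JAK inhibitor controls.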

[6] = target: Glucocorticoid receptor (Homo sapiens) (UniProt P04150); assay: GR-GFP Redistribution (AID 450;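 active means compounds whose dose series gives a full or clear partial fitted curve of increased nuclear translocation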; further: potency means the concentration at half of the fitted maximal effect); conditions: U2OS GR-GFP nuclear translocation, laser cytometry, 2 h
Sequence of Glucocorticoid receptor (Homo sapiens) (P04150 whole entry, looked up, the tested form may be a part): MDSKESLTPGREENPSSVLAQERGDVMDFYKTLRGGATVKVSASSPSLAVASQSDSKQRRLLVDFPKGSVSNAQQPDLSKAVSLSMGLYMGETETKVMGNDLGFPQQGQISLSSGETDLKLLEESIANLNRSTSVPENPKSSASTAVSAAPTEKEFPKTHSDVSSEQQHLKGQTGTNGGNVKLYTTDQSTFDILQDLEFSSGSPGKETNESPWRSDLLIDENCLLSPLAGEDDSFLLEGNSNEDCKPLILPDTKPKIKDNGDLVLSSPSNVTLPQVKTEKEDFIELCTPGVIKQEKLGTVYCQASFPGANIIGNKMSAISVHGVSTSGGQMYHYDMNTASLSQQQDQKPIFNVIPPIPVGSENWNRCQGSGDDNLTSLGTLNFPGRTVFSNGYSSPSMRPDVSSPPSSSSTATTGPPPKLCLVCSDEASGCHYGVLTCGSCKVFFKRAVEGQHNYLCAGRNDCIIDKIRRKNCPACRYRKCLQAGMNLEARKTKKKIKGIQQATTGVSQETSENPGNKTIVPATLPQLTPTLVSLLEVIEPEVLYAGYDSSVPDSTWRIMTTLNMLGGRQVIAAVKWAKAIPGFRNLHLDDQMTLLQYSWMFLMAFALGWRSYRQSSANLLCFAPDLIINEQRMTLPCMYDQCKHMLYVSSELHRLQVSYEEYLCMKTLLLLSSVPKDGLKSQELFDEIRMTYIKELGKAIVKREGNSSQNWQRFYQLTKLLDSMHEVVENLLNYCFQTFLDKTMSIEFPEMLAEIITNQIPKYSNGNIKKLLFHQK

[7] = target: Glucocorticoid receptor (Homo sapiens) (UniProt P04150); assay: GR-EFC Redistribution (AID 451; calls by dose curve; further: potency means the concentration at half of the fitted maximal effect); conditions: CHO-K1 GR-EFC translocation, beta-gal luminescence, 2 h
Outline: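 Translocation of GR-ED fusion to nuclear EA restores b-gal, read by luminescence after 1 h room-temperature detection. Engineered CHO-K1 biosensor cells, 1,000/well, exposed 2 h at 37 C to titrations up to 46 uM final.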

[8] = target: Mitogen-activated protein kinase 10 (Mus musculus) (UniProt Q61831); assay: JNK3 AlphaScreen Assay (AID 530); conditions: JNK3 lysate, c-Jun phosphorylation; series mostly up to 11.4 µM;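 further: kinase came from lysate of stimulated human HepG2 cells; signal reports phosphorylation of biotinylated GST-cJun 1-79 at Ser73 with 10 µM ATP; on the % scale 0 is the no-effect control and ±100 the full control effect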
Outline: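 Compound titrations were preincubated 15 minutes at room temperature with substrate, antibody and pre-activated JNK3-containing HepG2 lysate. Reactions were started with 10 uM ATP and stopped with EDTA-containing bead buffer for AlphaScreen detection.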

[9] = target: Cytochrome P450 3A4 (Homo sapiens) (UniProt P08684); assay: qHTS Assay for Activators of Cytochrome P450 3A4 (AID 885; active means well fitted curve in the direction sought with a large enough effect; an effect the other way counts as inactive or inconclusive; further: nearly all actives have a fitted effect of over 65% in size); conditions: recombinant CYP3A4, Luciferin-PPXE luminescence, 60 min; series mostly up to 11.4 µM
Sequence of Cytochrome P450 3A4 (Homo sapiens) (P08684 whole entry, looked up): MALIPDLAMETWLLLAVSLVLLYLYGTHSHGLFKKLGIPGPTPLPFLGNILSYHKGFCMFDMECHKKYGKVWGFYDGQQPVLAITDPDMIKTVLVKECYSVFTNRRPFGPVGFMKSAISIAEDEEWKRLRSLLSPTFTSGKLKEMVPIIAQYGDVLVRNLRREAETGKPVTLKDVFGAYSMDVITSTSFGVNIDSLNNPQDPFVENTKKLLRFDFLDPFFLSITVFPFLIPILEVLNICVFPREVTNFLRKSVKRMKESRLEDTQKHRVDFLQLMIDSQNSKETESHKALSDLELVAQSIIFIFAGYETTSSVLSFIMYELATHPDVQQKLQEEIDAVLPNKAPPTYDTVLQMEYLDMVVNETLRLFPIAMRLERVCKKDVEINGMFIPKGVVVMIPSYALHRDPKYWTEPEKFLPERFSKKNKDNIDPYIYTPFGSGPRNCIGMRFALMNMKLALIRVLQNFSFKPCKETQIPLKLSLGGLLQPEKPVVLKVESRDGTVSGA
Outline: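 20nM CYP3A4 + 25uM Luciferin-PPXE (=KM), 200mM KPO4; cpd 10 min RT; NADPH regen, 60 min RT; stop w/ detection buffer, 20 min; luminescence. Normalized to 57 uM ketoconazole.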

[10] = Confirmation and Secondary Assay for Modulators of Hemoglobin Beta Chain Splicing at IVS2 654 locus (AID 910; active means well fitted curve in the direction sought with a large enough effect; an effect the other way counts as inactive or inconclusive;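 further: HeLa cells stably carrying EGFP split by mutant beta-globin IVS2-654 intron; per-well total GFP intensity by laser scanning cytometry after 2-day treatment; % of control where 0% means no effect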); conditions: HeLa EGFP-654 splicing reporter, GFP fluorescence, 48 h; series mostly up to 38.3 µM
Outline: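 Readout: per-well total peak green fluorescence (488 nm ex, 500–520 nm em) from objects 5–250 µm, reflecting correct splicing of an EGFP-654 reporter. Compounds were applied for 2 days at 37 °C to overnight-plated HeLa EGFP-654 cells; controls were DMSO and 500 nM IVS2-654 PNA.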

[11] = qHTS Assay for Identification of Small Molecule Agonists for Hypoxia Response Element Signaling Pathway (AID 914; active means well fitted activation curve with a large enough effect in the signal ratio, with a control signal flat, not every such curve was filed as active; the % refers to the signal ratio; further: % of control where 0% means no effect); conditions: ME-180 (cervical carcinoma) HRE-bla reporter, beta-lactamase ratio, CoCl2, 17 h; activation: hits give high values
Outline: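 Compounds in a titration series were added to ME-180 reporter cells alongside an EC50 level of CoCl2. After 17 hours, beta-lactamase activity was read as the 460nm/530nm emission ratio of CCF4, giving AC50 values.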

[12] = target: 3',5'-cyclic-AMP phosphodiesterase 4B (Homo sapiens) (UniProt Q07343); assay: qHTS Assay for Inhibitors of PDE-IV (AID 607; active means well fitted activation curve with a large enough effect in the main read-out, with a control signal flat, not every such curve was filed as active; further: % of control where 0% means no effect); conditions: HEK293 ACTOne CNG channel cells, membrane potential fluorescence; series mostly up to 22.9 µM
Sequence of 3',5'-cyclic-AMP phosphodiesterase 4B (Homo sapiens) (Q07343 whole entry, looked up): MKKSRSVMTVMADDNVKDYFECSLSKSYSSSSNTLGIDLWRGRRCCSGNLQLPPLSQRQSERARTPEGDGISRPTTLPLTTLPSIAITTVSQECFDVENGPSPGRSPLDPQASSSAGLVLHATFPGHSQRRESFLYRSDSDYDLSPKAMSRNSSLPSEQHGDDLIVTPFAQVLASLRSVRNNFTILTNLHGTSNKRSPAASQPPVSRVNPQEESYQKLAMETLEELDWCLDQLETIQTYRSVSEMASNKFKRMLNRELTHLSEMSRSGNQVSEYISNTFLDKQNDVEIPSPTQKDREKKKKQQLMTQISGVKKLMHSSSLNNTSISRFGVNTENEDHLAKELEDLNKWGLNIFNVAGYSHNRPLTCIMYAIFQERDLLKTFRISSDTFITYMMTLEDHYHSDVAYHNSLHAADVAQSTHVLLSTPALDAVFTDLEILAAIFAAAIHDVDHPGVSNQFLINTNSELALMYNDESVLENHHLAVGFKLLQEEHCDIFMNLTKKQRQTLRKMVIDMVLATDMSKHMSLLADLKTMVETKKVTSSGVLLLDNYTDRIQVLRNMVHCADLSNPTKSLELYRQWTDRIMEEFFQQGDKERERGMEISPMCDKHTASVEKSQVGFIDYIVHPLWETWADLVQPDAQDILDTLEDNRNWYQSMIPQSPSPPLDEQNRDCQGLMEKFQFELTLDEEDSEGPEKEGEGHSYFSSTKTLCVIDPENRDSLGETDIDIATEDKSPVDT
Outline: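 ACTOne HEK293 cells carry a modified cAMP-gated CNG channel and express endogenous PDE4; plated 1000 cells/well, compounds up to 22.9 uM final. Membrane-potential dye fluorescence (ex 535/em 590) was read; parental cells received 10 uM forskolin + 100 uM RO 20-1724.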

[13] = target: Cytochrome P450 2C9 (Homo sapiens) (UniProt P11712); assay: qHTS Assay for Inhibitors and Substrates of Cytochrome P450 2C9 (AID 883; active means well fitted curve in the direction sought with a large enough effect; an effect the other way counts as inactive or inconclusive; further: nearly all actives have a fitted effect of over 60% in size; further: potency means the concentration at half of the fitted maximal effect); conditions: recombinant CYP2C9, luciferin-H luminescence, 60 min; series mostly up to 11.4 µM
Sequence of Cytochrome P450 2C9 (Homo sapiens) (P11712 whole entry, looked up): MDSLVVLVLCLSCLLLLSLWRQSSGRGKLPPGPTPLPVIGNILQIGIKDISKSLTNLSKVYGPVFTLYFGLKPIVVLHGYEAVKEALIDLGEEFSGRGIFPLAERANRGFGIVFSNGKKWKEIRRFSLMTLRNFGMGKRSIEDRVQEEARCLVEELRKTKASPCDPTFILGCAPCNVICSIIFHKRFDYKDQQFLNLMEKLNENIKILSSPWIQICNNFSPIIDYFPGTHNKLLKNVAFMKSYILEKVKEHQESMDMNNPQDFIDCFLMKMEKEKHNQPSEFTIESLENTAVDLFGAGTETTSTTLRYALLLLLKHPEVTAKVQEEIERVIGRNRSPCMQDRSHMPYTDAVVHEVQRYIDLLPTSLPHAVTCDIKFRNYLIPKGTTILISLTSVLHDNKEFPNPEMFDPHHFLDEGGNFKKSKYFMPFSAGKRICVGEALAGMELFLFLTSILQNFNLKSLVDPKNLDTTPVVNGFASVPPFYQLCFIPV
Outline: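 Luminescent read-out of deoxyluciferin hydroxylation, normalized to 57uM sulphaphenazole (AC100). Reaction: 10nM enzyme, 100uM Luciferin-H (equal to KM), 25mM KPO4, 10 min compound preincubation, then 60 min with NADPH regeneration, both at 37C.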

[14] = target: Cytochrome P450 3A4 (Homo sapiens) (UniProt P08684); assay: qHTS Assay for Inhibitors and Substrates of Cytochrome P450 3A4 (AID 884; active means well fitted curve in the direction sought with a large enough effect; an effect the other way counts as inactive or inconclusive; further: potency means the concentration at half of the fitted maximal effect; nearly all actives have a fitted effect of over 50% in size); conditions: recombinant CYP3A4, Luciferin-PPXE luminescence; series mostly up to 57.1 µM
Outline: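 20 nM human CYP3A4 with 25 uM Luciferin-PPXE (at KM) in 200 mM KPO4, preincubated 10 min with compound; NADPH regeneration started a 60 min RT reaction. Luciferin detected by luminescence, normalized to 57 uM ketoconazole as full inhibition.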

[15] = target: Cytochrome P450 2C19 (Homo sapiens) (UniProt P33261); assay: qHTS Assay for Inhibitors and Substrates of Cytochrome P450 2C19 (AID 899; active means well fitted curve in the direction sought with a large enough effect; an effect the other way counts as inactive or inconclusive; further: nearly all actives have a fitted effect of over 60% in size; further: potency means the concentration at half of the fitted maximal effect); conditions: recombinant CYP2C19, luciferin-H EGE luminescence; series mostly up to 11.4 µM
Sequence of Cytochrome P450 2C19 (Homo sapiens) (P33261 whole entry, looked up): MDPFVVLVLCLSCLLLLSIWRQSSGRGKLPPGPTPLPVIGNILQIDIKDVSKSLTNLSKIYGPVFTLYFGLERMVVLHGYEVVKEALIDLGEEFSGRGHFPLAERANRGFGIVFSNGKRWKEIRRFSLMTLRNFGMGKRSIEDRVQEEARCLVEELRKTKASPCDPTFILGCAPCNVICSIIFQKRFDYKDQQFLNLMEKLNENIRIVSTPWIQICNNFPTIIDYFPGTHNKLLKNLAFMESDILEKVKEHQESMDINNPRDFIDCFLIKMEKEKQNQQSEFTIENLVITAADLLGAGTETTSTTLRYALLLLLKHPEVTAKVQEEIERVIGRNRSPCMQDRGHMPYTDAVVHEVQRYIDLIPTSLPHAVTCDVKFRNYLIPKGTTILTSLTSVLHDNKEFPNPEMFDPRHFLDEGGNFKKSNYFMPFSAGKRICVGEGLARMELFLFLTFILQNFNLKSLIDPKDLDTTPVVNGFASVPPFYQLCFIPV
Outline: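 Luminescence readout of luciferin formed from 10uM Luciferin-H EGE (KM level) by 5 nM CYP2C19 in 50mM KPO4. 60 min NADPH-driven reaction at 37C after 10 min compound preincubation; data scaled to 57uM ketoconazole inhibition.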

CN(C)C(=O)c1ccc(-c2nc(Nc3ccc(F)cc3)c3ccccc3n2)cc1
inactive: Potency [1] > 11.4 µM | activity change, negative = inhibition [2] -18.3% | activity change, negative = inhibition [4] 1.18% | activity, negative = inhibition [5] -8.08% | Potency [6] > 46 µM | Potency [7] > 46 µM | Potency [8] | Potency [9] | outcome [10] | activation [11] 14.9%
active: Potency [3] 3.98 µM

O=C(O)c1cccc(CN2CCCCC2)c1
inactive: Potency [1] > 11.4 µM | activity change, negative = inhibition [2] 9.32% | Potency [3] | activity change, negative = inhibition [4] -15.5% | activity, negative = inhibition [5] 3.88% | Potency [6] > 46 µM | Potency [7] > 9.22 µM | Potency [12] | Potency [13]

COCCn1c(=O)c(-c2cccs2)nc2cnc(Oc3ccc(OC)cc3)nc21
active: Potency [3] 2.51 µM | Potency [13] 5.01 µM | Potency [14] 0.794 µM
inactive: Potency [1] > 11.4 µM | activity change, negative = inhibition [2] -1.43% | activity change, negative = inhibition [4] 15.8% | activity, negative = inhibition [5] 11.7% | Potency [6] > 9.22 µM | Potency [7] > 46 µM | Potency [12] | Potency [9]

N=C(N)SCC(=O)O
inactive: Potency [1] > 11.4 µM | activity change, negative = inhibition [2] -10.2% | activity change, negative = inhibition [3] -10.2% [at 2.29 µM] | activity change, negative = inhibition [4] 6.44% | activity, negative = inhibition [5] -4.57% | Potency [6] > 46 µM | Potency [7] > 9.22 µM | Potency [8] | Potency [15]

Cc1ccc(S(=O)(=O)N[C@H](CN)C(=O)O)cc1
inactive: Potency [1] > 11.4 µM | activity change, negative = inhibition [2] 10.5% | activity change, negative = inhibition [3] -18.5% [at 2.29 µM] | activity change, negative = inhibition [4] 3.21% | activity, negative = inhibition [5] 8.31% | Potency [6] > 46 µM | Potency [7] > 9.22 µM | Potency [12] | Potency [15]

O=C(O)CC12C[C@H]3C[C@@H](CC(O)(C3)C1)C2
inactive: Potency [1] > 11.4 µM | activity change, negative = inhibition [2] 9.34% | Potency [3] | activity change, negative = inhibition [4] -2.52% | activity, negative = inhibition [5] -1.43% | Potency [6] > 46 µM | Potency [7] > 9.22 µM | Potency [12]

O=C1c2ccccc2C(=O)c2c(NC3CCCCC3)ccc(Nc3ccc(S(=O)(=O)O)cc3)c21
active: Potency [3] 1.26 µM | Potency [15] 3.98 µM
inactive: Potency [1] > 11.4 µM | activity change, negative = inhibition [2] -7.28% | activity change, negative = inhibition [4] -27.6% | activity, negative = inhibition [5] -10.9% | Potency [6] > 46 µM | Potency [7] > 9.22 µM | Potency [12]

COc1cc(C2SCCCCCCCCCCSC(c3ccc(O)c(OC)c3)SCCCCCCCCCCS2)ccc1O (centres undefined)
inactive: Potency [1] > 11.4 µM | activity change, negative = inhibition [2] -0.286% | activity change, negative = inhibition [3] -6.9% [at 2.29 µM] | activity change, negative = inhibition [4] 19.7% | activity, negative = inhibition [5] 9.48% | Potency [6] > 46 µM | Potency [8] | Potency [12]
